In PubChem BioAssay (EPA / NIEHS):
Calls of active or inactive are those of the source. How the source made its calls: active means hit-call score of the fitted dose curve at least 0.9, where 1 is the maximum; inactive means score below 0.9.

What follows are compounds tested on TIMP metallopeptidase inhibitor 1 (TIMP1), TIMP1 (gene 7076) (assay: BSK_hDFCGF_TIMP1: BioMAP Diversity Plus: hDFCGF Assay for TIMP metallopeptidase inhibitor 1 (TIMP1) Biomarker Activity (AID 2283062)). Details: primary human foreskin fibroblasts; actives raise or lower the signal.
Procedure: BSK_hDFCGF is a cell-based, multiplexed-readout assay that uses foreskin fibroblast, a human skin primary cell, with measurements taken at 24 hours after chemical dosing in a 96-well plate.BSK_hDFCGF_TIMP1 is an assay component measured in the BSK_hDFCGF assay. It measures TIMP-1 antibody related to regulation of gene expression using ELISA technology.Data from the assay component BSK_hDFCGF_TIMP1 was analyzed into 1 assay endpoint. This assay endpoint, BSK_hDFCGF_TIMP1, was analyzed with bidirectional fitting relative to DMSO as the negative control and baseline of activity. Using a type of binding reporter, gain or loss-of-signal activity can be used to understand changes in the signaling as they relate to the gene TIMP1. Furthermore, this assay endpoint can be referred to as a primary readout, because this assay has produced multiple assay endpoints where this one serves a signaling function. To generalize the intended target to other relatable targets, this assay endpoint is annotated to the protease inhibitor intended target family, where the subfamily is metalloproteinase inhibitor.
The levels of cell surface (or secreted, indicated by the prefix "s") biomarker endpoints were measured by ELISA. Overt cytotoxicity to cells in confluent adherent cultures (all systems other than the BT system) was assessed by measuring total protein levels using sulforhodamine B (SRB) staining in parallel cultures at the time of biomarker measurements, indicated as SRB endpoints. For proliferation assays for adherent cell types, individual cell types are cultured at sub-confluence and relative cell numbers quantified by SRB staining at time points optimized for each system (48 h: 3C and CASM3C systems; 72 h: BT and HDF3CGF systems; 96 h: SAg system). SRB was performed by staining cells with 0.1% SRB after fixation with 10% TCA and reading wells at 560 nm.Viability and proliferation of PBMC (T cells) was quantified by Alamar Blue reduction for the SAg and BT systems. For PBMC viability (referred to as PBMC Cytotoxicity within the assay endpoint names), cells were plated (75,000/well in a 96-well plate) and then chemical samples added for 1 h before addition of activators, SEB and TSST-1 (20 ng/mL final concentration each). Cells were incubated for 90 h. Then, Alamar Blue (20 uL/well) (Invitrogen, Cat DAL1100) was added for 6 h, and the plates were read with a fluorescence microplate reader at 546/580 nm (excitation/emission). For PBMC proliferation, cells were plated and activated as above but incubated for only 16 h prior to addition of Alamar Blue. Plates were read after 6 h.
In the case of `c1ccc(C2CO2)cc1` (stereo not given), the outcome is reported as “inactive”. In the case of `CCC[CH2][Sn]([Cl])([CH2]CCC)[CH2]CCC`, the AC50 is reported as 0.148 µM (active). `CC(C)COC(=O)c1ccccc1C(=O)OCC(C)C` was tested, and the outcome was “inactive”. With `CC(C)N(Cc1ccccc1)C(=O)C(C)(C)C` the outcome was “inactive”. In the case of `Nc1ccc(Oc2ccc(N)cc2)cc1`, the outcome is reported as “inactive”. For `ClCCOCCCl`, the outcome was “inactive”. For `CN(C)c1ccc(C(=O)c2ccc(N(C)C)cc2)cc1`, the outcome was “inactive”. `Cc1cc(N=Nc2ccccc2C)ccc1N` was tested, and the outcome was “inactive”. In the case of `COc1cc(C=O)cc2c1[C@H](COC(N)=O)[C@]1(OC(C)=O)ON2C[C@H]2[C@@H]1N2C(C)=O`, the AC50 is reported as 1.48 µM (active). With `Nc1ccc(Cc2ccc(N)cc2)cc1` the outcome was “inactive”. With `OCCCl` the outcome was “inactive”. With `CCOc1cccc(C2(N3CCN(c4ccccc4)CC3)CCC(C)CC2)c1` (stereo not given) the outcome was “inactive”. With `CC(C)(C)C(O)(CCc1ccc(Cl)cc1)Cn1cncn1` (stereo not given) the outcome was “inactive”. For `ClC1=C(Cl)C2(Cl)C3C(Cl)C=CC3C1(Cl)C2(Cl)Cl` (stereo not given), the AC50 was 9.82 µM (active). For `CN(C)c1ccccc1`, the outcome was “inactive”. With `CCN(CC)CCO` the outcome was “inactive”. `COP(=S)(OC)SCN1C(=O)c2ccccc2C1=O` was tested, and the outcome was “inactive”. In the case of `Clc1ccc(C(c2ccc(Cl)cc2)C(Cl)Cl)cc1`, the AC50 is reported as 11.2 µM (active). For `CC(C)(OOC(C)(C)c1ccccc1)c1ccccc1`, the outcome was “inactive”. In the case of `N#CC(Br)(Br)C(N)=O`, the outcome is reported as “inactive”. With `CCCSC(=O)N(CCC)CCC` the outcome was “inactive”. In the case of `Clc1ccccc1Cl`, the outcome is reported as “inactive”. For `Clc1ccc(C(c2ccc(Cl)cc2)C(Cl)(Cl)Cl)cc1`, the AC50 was 13 µM (active). With `O=C(Oc1ccc(Br)cc1)N1CCN2CCC1CC2` the outcome was “inactive”. For `C=CCc1ccc2c(c1)OCO2`, the outcome was “inactive”. `OCCCBr` was tested, and the outcome was “inactive”. For `CCCCOC(=O)c1ccccc1C(=O)OCc1ccccc1`, the outcome was “inactive”. For `O=C(N[C@H](c1ccccc1)[C@@H]1CN2CCC1CC2)c1c(Cl)ccc(C(F)(F)F)c1Cl`, the outcome was “inactive”. In the case of `O=P(OCCCl)(OCCCl)OCCCl`, the outcome is reported as “inactive”. In the case of `O=[N+]([O-])C(Br)(CO)CO`, the AC50 is reported as 32.9 µM (active). For `O=C1CCCO1`, the outcome was “inactive”. `Clc1ccc(Cl)c(Cl)c1` was tested, and the outcome was “inactive”. In the case of `CCCCCOC(=O)c1ccccc1C(=O)OCCCCC`, the outcome is reported as “inactive”. For `O=C(Nc1ccccc1)c1ccccc1I`, the outcome was “inactive”. `CCN(CC)N=O` was tested, and the outcome was “inactive”. `CNC(=O)Oc1cccc2c1OC(C)(C)C2` was tested, and the outcome was “inactive”. With `CCCCCCCCOC(=O)c1ccc(C(=O)OCCCCCCCC)c(C(=O)OCCCCCCCC)c1` the outcome was “inactive”. With `C[C@]12C=CC3=C4CCC(=O)C=C4CC[C@H]3[C@@H]1CC[C@@H]2O` the outcome was “inactive”. With `CS(=O)(=O)NC(=O)c1cc(Oc2ccc(C(F)(F)F)cc2Cl)ccc1[N+](=O)[O-]` the outcome was “inactive”. With `O=Cc1ccco1` the outcome was “inactive”.
